# Measurements reported in the supplement of paper PMC6555819.
# Test system: RXRa homodimer (NR concentration 180 nM)
# Experiment: PBM binding z-score (relative to random genomic background probes); higher = stronger binding; sequences stand for … in GC…GCGATTGACAGCGTAGAATGAAGG
# Outline: (§1)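 Binding buffer was PBS pH 7.4 with 2% milk, 0.02% Triton X-100, 1 mM DTT, 0.2 mg/mL BSA and 0.4 mg/ml salmon testes DNA. In it, ligand-free nuclear receptor dimers were incubated 1 h on custom Agilent 4×180K protein-binding microarrays carrying double-stranded probes. Antibodies against each partner (one per run) detected binding, and z-scores were calculated against random background probes after regression normalization of scanned fluorescence.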
row,Sequence,PBM binding z-score
1,AGAAGGAGGTTATACGTAGATCAGGGAAGAAAGT,1.59
2,CCTACTGGGCCACGCAAGGTCATTGATTCAGTGA,2.62
3,GTACCAAGGTGAATAGGTTGTTGATGAGTAGGCG,0.717
4,TCATATAGGTAATACAGGTGAAAGCCGGCATCTA,1.55
5,CCGACTGGGGCATAAGGTCACCATAAGCCAGCCC,4.29
6,TGAATGAGGTTCAAGATCAGGGAACGTGGCGTCG,1.66
7,CGTCAAAGTTCAACTAAGGAAACGTAAAGCACGC,4.94
8,AGAACGAGGGCACGCTGATTTGATAGCAGAGTAG,1.38
9,CGTCAAAGTTCAAGGTAACGTACCAGAAAGCAGC,4.54
10,TAGCCTAGGGCATGCGGGCCAGTATAGTGTCGGC,-0.233
11,TCTTGTAGAGCAAAGGTTAAGAAAGCCGAAGCCT,2.6
12,CCGACTGGGGCAAGGTTACCTTAACGCACAGCCA,1.1
13,CCAGACAGGTGAGAAGGTCACTCAGCCTCGATTA,3.76
14,CCTACTGGGCCCTTCAGAGGTCATTGATCATATG,3.49
15,CCTGGTAGGTCATGGTCAGCTAATCTACAGTATG,3.62
16,CCTTACGGGACACTGACAGGTTATAGCATTTGGA,0.341
17,TCGAGTAGGTTACCAATGGGGCATTCACCTTTCT,0.913
18,ACTTACGGGTCAACGAGGTTATTGCACGCGTATA,6.27

# Test system: THRa:RXRa (NR concentration 90 nM, RXRa partner concentration 90 nM)
# Experiment: as above
# Outline: as §1
row,Sequence,PBM binding z-score
1,TCTCGGAGGACATGAAGGTCAGAGCTTTCCAGAG,2.28
2,GGAACCAGGGCAAAGTTGATAGCATCTGTCGACG,1.18
3,CGTCCAAGGTCAATGCTAGGTCAGTGAAAGCATT,4.31
4,CAAACTACGTCACCGGAAGGTCAAAGTCCGCATG,2.88
5,TCTAGCAGGCCAGATGGTCACTCAAGAGGTACGG,-0.597
6,AGAATGAGGTTACCAAAGATCAGGGCAACGCTTG,3.16
7,GCTCGGAGGACAAGGTCAGAGCCTTGTCCGTAGA,2.78
8,GCTACTGGGGCAAAGCAGGTTACCATAAGGTTGG,2.75
9,TCTATTAGTTGACGGGCAACCGACGAGTCCGTTT,-0.223
10,TCACACAGGTGAAGGTAACTCAGGTACGCAGTCG,1.4
11,TCATATAGGTAAAAGGAGAAAGTCGGTGTGGTAA,-0.0526
12,ATCTCTAGGGAAAAGTTCAGTGAATCCCGAGGAT,0.24
13,CGTCCACGGTCAAGGTCAGTGAAAGAGACTCGAA,3.05
14,CCTCCAAGGTCAATGCTAGGTCAGTGAAAGCATT,4.47
15,CCAGACAGGTGAGAAGGTAACACAGCCTCGATTA,0.62
16,TAGCCTAGGTCAAGGGCCAGTATACCACGCGAAC,2.78

row,Sequence,PBM binding z-score
1,CCTAGTTGGTCAGAAGGTCACACACCGGATATGA,3.12
2,CGTCAAAATTCAACTAAGGTAACGTAAAGCACGC,2.94
3,ATCTCTAGGTAAAGTTCAGTGATAGATCGATAGA,1.2
4,TCTTGTAAATCAGCAGGTTAAGAAAGCTGGCCAA,0.32
5,ATACCAAGGTGACCGTGAGGTCGTTGATACTAAC,3.74
6,CTACCCAGGTGAACAAGGTCGTTGATTACTATTC,2.94
7,AGAAGGAGGTTATACGTAGATCAGGGAAGAAAGT,1.28
8,CCTACTGGGCCACGCAAGGTCATTGATTCAGTGA,4.54
9,GTACCAAGGTGAATAGGTTGTTGATGAGTAGGCG,1.55
10,TCATATAGGTAATACAGGTGAAAGCCGGCATCTA,1.14
11,CCGACTGGGGCATAAGGTCACCATAAGCCAGCCC,4.08
12,TGAATGAGGTTCAAGATCAGGGAACGTGGCGTCG,0.882
13,CGTCAAAGTTCAACTAAGGAAACGTAAAGCACGC,4.5
14,AGAACGAGGGCACGCTGATTTGATAGCAGAGTAG,1.65
15,CGTCAAAGTTCAAGGTAACGTACCAGAAAGCAGC,3.12
